The panel holds about 79,000 compounds, 15% with a hit somewhere; the sample as a whole holds those more often. Values without a mark were called inactive. Activity calls are given as the source filed them. No stated cut-off is given here; in the data, active means growth inhibition above about 70%; inactive means the rest.
Assay: NCI Yeast Anticancer Drug Screen. Data for the mlh1 strain (AID 171);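 further: 0% = growth of vehicle-treated control cultures of the same strain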
Conditions: S. cerevisiae mlh1 strain growth inhibition, active compounds read high
Experimental: Growth inhibition of yeast strains with defined genetic alterations is measured as a screen for potential anti-cancer activity. Selected strains with alterations in DNA damage repair or cell cycle control were exposed to compounds and growth inhibition was measured relative to vehicle treated controls. The strain used in this assay is mlh1

| SMILES | growth inhibition (at 1.2 µM) [%] | growth inhibition (at 3.7 µM) [%] | growth inhibition (at 11.0 µM) | growth inhibition (at 33.0 µM) | growth inhibition (at 100.0 µM) |
| --- | --- | --- | --- | --- | --- |
| CC(=O)CCC1=C(C)C(=O)C(=O)C(C)=C1O | -5 | -3 | -23% | 13% | 96% (active) |
| CNC(=O)OCc1c2ccncc2c(C)c2c1[nH]c1ccccc12 | 6 | 20 | 26% | 38% | 66% |
| CCN(CC)CCC(=O)Nc1ccc2sc3ccccc3c(=O)c2n1 | -2 | -8 | 1% | 12% | 7% |
| O=C(C#Cc1ccccc1)/C=C/c1ccccc1 | -9 | -2 | -3% | 49% | 96% (active) |
| CCOC(=O)/C(=C\c1cccc(C)c1)C(C)=O | 13 | 18 | 80% (active) | 95% (active) | 98% (active) |
| COC(=O)c1ccccc1N=NNc1cccc(SC)c1 | 2 | 4 | 17% | 94% (active) | 88% (active) |
| COc1cc(OC)c(CSCC(NC(=O)OCC2c3ccccc3-c3ccccc32)C(=O)O)c(OC)c1 (stereo not given) | 3 | 9 | 62% | 97% (active) | 98% (active) |
| O=C1CC(C(O)(C(F)(F)F)C(F)(F)Cl)CCC1C(O)(C(F)(F)F)C(F)(F)Cl (stereo not given) | 52 | 46 | 67% | 92% (active) | 98% (active) |

Reference: PubChem BioAssay (NCI)
